Results published in ChEMBL document CHEMBL1961873, “Compounds: GSK PKIS; Assays: Nanosyn kinase panel” (2012).

Assays:
[1] = target: T1, Serine/threonine-protein kinase Nek9 (Homo sapiens) (UniProt Q8TD19); details: at 1 µM;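 also: each value is a mean percent inhibition of NEK9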
T1 sequence (whole entry): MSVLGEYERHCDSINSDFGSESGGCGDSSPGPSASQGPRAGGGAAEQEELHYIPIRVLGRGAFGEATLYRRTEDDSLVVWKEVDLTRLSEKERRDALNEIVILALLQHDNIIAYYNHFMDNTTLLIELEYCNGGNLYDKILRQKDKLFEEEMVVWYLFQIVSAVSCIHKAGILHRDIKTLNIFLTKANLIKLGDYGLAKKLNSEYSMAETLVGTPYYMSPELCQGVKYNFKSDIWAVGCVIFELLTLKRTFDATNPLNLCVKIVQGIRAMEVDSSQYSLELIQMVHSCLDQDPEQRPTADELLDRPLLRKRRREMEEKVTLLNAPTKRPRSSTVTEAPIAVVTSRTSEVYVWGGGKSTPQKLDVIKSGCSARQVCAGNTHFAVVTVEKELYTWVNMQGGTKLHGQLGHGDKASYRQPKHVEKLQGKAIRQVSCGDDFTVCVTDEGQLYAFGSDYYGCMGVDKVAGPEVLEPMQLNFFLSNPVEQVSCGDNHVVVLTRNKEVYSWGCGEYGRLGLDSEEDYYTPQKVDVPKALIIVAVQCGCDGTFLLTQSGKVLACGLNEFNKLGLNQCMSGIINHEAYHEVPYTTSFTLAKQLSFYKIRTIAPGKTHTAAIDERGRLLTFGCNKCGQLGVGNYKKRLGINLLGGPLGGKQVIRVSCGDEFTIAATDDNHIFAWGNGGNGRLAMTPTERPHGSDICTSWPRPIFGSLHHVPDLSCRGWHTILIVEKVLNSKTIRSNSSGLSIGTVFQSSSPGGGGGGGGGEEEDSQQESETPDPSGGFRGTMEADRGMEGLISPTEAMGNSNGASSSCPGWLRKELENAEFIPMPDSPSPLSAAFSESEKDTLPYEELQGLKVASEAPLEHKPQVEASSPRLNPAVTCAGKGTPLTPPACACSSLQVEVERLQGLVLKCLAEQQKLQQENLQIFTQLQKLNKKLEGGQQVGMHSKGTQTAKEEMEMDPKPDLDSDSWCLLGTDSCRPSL

[2] = target: Serine/threonine-protein kinase PLK1 (Homo sapiens) (UniProt P53350); details: at 0.1 µM
[3] = target: Serine/threonine-protein kinase PLK1 (Homo sapiens) (UniProt P53350); details: at 1 µM
[4] = target: T2, Dual specificity protein kinase TTK (Homo sapiens) (UniProt P33981); details: at 0.1 µM
T2 sequence (whole entry): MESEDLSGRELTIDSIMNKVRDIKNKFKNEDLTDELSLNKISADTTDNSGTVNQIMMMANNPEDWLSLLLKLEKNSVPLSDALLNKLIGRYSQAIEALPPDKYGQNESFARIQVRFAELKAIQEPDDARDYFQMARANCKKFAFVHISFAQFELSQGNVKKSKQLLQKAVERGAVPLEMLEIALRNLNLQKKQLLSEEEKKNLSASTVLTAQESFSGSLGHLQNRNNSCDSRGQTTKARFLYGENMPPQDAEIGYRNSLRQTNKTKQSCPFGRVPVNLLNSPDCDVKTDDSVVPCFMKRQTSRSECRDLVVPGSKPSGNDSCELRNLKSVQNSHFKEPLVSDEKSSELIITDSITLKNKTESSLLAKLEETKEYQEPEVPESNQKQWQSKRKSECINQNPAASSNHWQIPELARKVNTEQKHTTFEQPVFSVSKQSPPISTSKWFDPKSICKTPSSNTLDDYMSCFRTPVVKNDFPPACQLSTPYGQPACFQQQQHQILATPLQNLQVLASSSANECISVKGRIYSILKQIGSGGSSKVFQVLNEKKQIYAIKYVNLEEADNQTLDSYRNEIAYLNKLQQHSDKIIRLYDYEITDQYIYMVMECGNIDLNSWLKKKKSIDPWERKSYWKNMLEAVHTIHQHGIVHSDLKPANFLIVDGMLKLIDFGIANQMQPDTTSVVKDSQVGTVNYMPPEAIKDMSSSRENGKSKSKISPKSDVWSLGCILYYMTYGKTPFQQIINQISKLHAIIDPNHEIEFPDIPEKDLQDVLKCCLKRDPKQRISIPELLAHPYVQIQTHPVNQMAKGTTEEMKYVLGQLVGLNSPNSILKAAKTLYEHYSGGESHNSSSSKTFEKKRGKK

[5] = test system: T3, Receptor-type tyrosine-protein kinase FLT3 (Homo sapiens), P36888 [D835Y]; details: at 1 µM
T3 sequence (whole entry): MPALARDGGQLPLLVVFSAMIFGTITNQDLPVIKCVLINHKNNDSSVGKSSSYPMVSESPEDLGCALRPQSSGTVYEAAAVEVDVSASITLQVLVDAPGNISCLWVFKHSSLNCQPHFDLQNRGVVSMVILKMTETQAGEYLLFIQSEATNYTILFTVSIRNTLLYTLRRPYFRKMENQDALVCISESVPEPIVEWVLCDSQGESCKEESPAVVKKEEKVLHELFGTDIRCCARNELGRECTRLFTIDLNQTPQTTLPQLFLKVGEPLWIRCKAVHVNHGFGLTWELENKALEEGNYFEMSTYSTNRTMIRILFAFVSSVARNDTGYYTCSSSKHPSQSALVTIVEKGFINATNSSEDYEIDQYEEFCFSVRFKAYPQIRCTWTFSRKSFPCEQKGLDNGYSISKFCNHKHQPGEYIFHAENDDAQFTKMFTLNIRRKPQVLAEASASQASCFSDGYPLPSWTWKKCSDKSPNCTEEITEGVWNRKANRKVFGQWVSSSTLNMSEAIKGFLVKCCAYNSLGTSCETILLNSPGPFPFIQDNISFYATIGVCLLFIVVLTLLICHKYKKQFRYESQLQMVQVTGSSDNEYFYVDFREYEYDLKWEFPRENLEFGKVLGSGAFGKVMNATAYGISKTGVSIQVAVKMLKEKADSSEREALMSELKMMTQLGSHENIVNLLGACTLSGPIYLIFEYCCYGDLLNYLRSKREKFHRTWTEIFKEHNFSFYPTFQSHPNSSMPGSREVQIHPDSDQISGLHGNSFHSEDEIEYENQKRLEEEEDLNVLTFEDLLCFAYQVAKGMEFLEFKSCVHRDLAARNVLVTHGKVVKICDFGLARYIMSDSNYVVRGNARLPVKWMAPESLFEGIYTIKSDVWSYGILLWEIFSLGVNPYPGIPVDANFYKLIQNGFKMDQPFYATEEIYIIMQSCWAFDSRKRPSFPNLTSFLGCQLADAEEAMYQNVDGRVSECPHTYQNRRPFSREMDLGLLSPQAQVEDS

[6] = target: Vascular endothelial growth factor receptor 3 (Homo sapiens) (UniProt P35916); details: at 0.1 µM
[7] = target: Vascular endothelial growth factor receptor 3 (Homo sapiens) (UniProt P35916); details: at 1 µM
[8] = target: Macrophage colony-stimulating factor 1 receptor (Homo sapiens) (UniProt P07333); details: at 0.1 µM
[9] = target: Macrophage colony-stimulating factor 1 receptor (Homo sapiens) (UniProt P07333); details: at 1 µM
[10] = target: Tyrosine-protein kinase Fyn (Homo sapiens) (UniProt P06241); details: at 0.1 µM
Chain of Tyrosine-protein kinase Fyn (Homo sapiens) (P06241 2-537 limits assumed): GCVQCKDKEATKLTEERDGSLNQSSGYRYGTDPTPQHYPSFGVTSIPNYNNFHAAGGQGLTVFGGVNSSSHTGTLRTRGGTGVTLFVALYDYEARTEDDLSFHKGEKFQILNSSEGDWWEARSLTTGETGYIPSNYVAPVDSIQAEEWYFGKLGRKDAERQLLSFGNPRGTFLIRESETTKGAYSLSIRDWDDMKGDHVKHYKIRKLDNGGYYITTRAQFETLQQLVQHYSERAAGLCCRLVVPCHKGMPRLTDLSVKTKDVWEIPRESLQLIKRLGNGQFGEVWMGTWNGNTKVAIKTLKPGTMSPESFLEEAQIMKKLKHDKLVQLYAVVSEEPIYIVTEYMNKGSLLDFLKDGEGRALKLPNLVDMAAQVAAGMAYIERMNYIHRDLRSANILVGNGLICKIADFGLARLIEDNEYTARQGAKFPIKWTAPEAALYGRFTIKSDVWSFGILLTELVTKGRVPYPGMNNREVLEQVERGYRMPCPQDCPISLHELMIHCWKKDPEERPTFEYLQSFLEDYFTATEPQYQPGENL

Chain of Vascular endothelial growth factor receptor 3 (Homo sapiens) (P35916 whole entry): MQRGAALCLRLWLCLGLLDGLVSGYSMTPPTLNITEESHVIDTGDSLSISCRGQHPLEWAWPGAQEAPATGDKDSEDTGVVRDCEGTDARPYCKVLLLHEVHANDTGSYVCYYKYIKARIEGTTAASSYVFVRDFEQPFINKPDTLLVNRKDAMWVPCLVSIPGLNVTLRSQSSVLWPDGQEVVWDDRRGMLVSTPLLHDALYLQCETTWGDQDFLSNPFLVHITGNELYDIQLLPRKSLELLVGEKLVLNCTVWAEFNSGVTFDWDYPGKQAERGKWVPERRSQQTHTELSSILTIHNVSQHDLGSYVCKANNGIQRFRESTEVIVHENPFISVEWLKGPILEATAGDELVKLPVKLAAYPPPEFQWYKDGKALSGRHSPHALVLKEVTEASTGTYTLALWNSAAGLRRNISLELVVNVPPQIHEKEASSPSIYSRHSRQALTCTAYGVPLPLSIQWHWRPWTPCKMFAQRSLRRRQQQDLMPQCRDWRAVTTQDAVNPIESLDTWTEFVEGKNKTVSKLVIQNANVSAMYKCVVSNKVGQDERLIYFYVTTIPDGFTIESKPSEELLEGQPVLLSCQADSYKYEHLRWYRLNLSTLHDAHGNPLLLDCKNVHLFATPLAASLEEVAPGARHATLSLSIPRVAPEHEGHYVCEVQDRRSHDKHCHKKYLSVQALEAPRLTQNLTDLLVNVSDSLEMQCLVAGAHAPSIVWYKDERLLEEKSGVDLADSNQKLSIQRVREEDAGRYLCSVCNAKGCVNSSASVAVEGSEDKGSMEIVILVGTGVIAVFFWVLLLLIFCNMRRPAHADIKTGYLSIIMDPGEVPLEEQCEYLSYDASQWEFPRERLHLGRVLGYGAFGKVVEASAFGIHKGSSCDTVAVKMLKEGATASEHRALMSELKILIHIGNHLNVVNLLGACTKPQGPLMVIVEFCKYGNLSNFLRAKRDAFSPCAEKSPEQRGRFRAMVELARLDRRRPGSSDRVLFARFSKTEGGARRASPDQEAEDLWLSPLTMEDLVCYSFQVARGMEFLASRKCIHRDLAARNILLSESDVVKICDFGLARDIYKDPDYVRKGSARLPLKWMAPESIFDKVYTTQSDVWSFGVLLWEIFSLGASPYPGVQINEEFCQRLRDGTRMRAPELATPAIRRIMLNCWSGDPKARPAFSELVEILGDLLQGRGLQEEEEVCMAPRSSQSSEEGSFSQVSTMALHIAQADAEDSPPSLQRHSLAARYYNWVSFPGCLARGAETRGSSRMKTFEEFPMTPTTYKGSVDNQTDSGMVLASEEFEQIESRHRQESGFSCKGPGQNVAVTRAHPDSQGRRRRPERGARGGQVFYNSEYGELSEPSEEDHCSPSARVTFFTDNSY
Chain of Serine/threonine-protein kinase PLK1 (Homo sapiens) (P53350 whole entry): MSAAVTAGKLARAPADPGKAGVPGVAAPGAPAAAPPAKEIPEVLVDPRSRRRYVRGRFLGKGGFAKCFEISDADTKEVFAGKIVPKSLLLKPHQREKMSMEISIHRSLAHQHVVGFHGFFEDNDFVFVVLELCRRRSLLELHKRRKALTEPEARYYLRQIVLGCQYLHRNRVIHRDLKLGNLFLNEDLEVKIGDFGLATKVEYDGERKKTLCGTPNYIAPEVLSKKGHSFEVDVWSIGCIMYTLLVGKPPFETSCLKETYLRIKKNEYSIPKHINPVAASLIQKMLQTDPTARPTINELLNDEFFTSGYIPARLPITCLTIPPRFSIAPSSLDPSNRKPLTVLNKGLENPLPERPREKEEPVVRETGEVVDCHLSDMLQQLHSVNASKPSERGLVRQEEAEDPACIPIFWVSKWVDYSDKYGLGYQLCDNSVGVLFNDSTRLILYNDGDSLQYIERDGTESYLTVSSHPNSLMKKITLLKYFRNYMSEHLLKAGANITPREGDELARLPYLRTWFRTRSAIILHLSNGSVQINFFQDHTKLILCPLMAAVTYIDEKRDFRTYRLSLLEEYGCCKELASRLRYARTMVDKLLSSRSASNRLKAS
Chain of Macrophage colony-stimulating factor 1 receptor (Homo sapiens) (P07333 whole entry): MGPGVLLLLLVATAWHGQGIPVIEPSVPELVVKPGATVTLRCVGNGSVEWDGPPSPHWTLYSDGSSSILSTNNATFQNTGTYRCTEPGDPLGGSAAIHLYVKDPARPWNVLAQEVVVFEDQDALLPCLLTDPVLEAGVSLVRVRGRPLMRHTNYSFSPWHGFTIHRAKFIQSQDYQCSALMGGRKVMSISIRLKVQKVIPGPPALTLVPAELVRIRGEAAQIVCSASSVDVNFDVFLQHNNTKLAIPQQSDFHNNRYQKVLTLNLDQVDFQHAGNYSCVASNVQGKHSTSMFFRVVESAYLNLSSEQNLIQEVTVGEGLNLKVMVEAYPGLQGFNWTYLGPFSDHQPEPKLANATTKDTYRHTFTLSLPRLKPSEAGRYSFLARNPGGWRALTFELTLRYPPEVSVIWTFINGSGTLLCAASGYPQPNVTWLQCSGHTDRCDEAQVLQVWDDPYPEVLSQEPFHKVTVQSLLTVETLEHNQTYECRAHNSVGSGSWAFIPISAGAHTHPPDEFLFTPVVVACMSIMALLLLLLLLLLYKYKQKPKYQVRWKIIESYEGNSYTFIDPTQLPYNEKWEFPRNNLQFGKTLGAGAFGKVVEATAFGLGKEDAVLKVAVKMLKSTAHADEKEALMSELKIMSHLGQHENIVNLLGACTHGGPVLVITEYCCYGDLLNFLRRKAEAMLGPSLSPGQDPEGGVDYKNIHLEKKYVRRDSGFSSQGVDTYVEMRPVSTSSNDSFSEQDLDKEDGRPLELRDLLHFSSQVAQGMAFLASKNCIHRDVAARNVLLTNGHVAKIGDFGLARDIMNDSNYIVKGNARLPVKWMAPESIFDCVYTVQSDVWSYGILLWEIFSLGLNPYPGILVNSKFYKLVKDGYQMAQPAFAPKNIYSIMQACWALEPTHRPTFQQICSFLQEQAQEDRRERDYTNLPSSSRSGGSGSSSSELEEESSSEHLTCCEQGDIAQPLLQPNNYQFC

Structure (SMILES) | inhibition [1] | inhibition [2] | inhibition [3] | inhibition [4] | inhibition [5] | inhibition [6] | inhibition [7] | inhibition [8] | inhibition [9] | inhibition [10]
O=C1NC(=O)C(c2cccc(Cl)c2)=C1Nc1ccc(O)c(Cl)c1 | 8.97% | 2.84% | 3.21% | 2.22% | 3.58% | 1.15% | 13.3% | 5.89% | 46.8% | 2.3%
CN1CCC(C(=O)Nc2n[nH]c3nnc(-c4ccccc4)cc23)CC1 | 19.2% | 6.37% | 4.03% | 12.6% | -2.63% | 2.1% | 3.3% | 0.38% | 3.05% | 0.66%
COc1cc2ncn(-c3cc(O[C@@H](C)c4ccccc4Cl)c(C(N)=O)s3)c2cc1OC | 38.4% | – | – | 6.36% | 3.92% | 19.7% | 67.6% | 1.84% | 9.87% | 3.53%
CS(=O)(=O)CCN(CC#N)Cc1ccc(-c2ccc3ncnc(Nc4ccc(OCc5cccc(F)c5)c(Cl)c4)c3c2)o1 | 3.24% | 4.17% | 2.97% | 2.64% | 0.21% | -3.53% | -8.49% | 1.14% | 5.44% | -3.25%
Cn1cc(C=C2C(=O)Nc3cccnc32)c2ccccc21 | 4.67% | 2.71% | 1.58% | 9.66% | 77.5% | 4.88% | 30.3% | 6.48% | 30.9% | 4.64%
Nc1nc(-c2ccc3c(c2)C(=Cc2cc(Br)c(O)c(Br)c2)C(=O)N3)cs1 | 8.59% | 0.43% | 3.62% | 2.39% | 3.47% | 4.68% | 6.47% | -1.81% | 2.56% | -0.03%
[O-][S+]1CCN(Cc2ccc(-c3ccc4ncnc(Nc5ccc(OCc6ccccc6)c(F)c5)c4c3)o2)CC1 | 4.38% | 2.17% | 1.22% | 5.89% | 1.92% | -0.55% | 0.47% | 0.26% | 3.3% | 0.67%
Nc1ncnc2occ(-c3ccc(NC(=O)Nc4cc(C(F)(F)F)cc(C(F)(F)F)c4)cc3)c12 | -1.98% | 2.75% | 1.86% | 1.59% | 33.2% | 9.31% | 56.5% | 51.2% | 95.3% | 0.55%
O=C1Nc2ccc(C(=O)c3ccco3)cc2C1=Cc1cc(Cl)c(O)c(Cl)c1 | 5.76% | 9.81% | 43.2% | 10.9% | 29.9% | 6.18% | 12.3% | 26.3% | 74% | 3.62%
O=C1NC(=O)C(c2ccc(Cl)cc2)=C1Nc1ccc(Cl)c(C(=O)O)c1 | -2.24% | -1.32% | -2.04% | -4.32% | 2.75% | 1.23% | 6.6% | 0.6% | 2.16% | 2.16%
Cc1cccc(-c2n[nH]cc2-c2ccc3ncccc3n2)n1 | 4.16% | 0.53% | 3.07% | 2.51% | -2.35% | 4.9% | 39.4% | 2.38% | 2.47% | 0.64%
COC(=O)Nc1nc2cc(Oc3ccc(NC(=O)Nc4cccc(C(=O)O)c4)cc3)ccc2[nH]1 | 1.76% | 0.16% | 0.8% | 1.59% | 4.78% | – | -5.74% | 3.75% | 8.4% | -5.06%
Nc1ncnc2occ(-c3ccc(NC(=O)Nc4cccc(C(F)(F)F)c4)cc3)c12 | 17.9% | 4.84% | 5.99% | 7.86% | 34.6% | 53% | 99.6% | 98.1% | 78% | 3.58%
COc1cc(C)c(NC(=O)CN(C)C)cc1Nc1nc(Nc2cccc(F)c2C(N)=O)c2cc[nH]c2n1 | 2.11% | 70.5% | 92.2% | 24.2% | 4.71% | -3.04% | 1.77% | 3.71% | 26.6% | 1.54%
COc1cc2ncn(-c3cc(OCc4ccccc4C(F)(F)F)c(C(N)=O)s3)c2cc1OC | 58.7% | 93.4% | 96.3% | 7.82% | 14.5% | 6.89% | 53.1% | – | – | -0.99%
Fc1cccc(COc2ccc(Nc3ncnc4cc(-c5ccc[nH]5)sc34)cc2Cl)c1 | 9.08% | 3.81% | 3.54% | 9.76% | 1.35% | – | – | 0.63% | 8.96% | -2.98%
COc1ccc(COc2ccc(Cc3cnc(N)nc3N)cc2OC)cc1 | -4.1% | 0.21% | 3.71% | -2.66% | -1.91% | -2.95% | -0.86% | – | – | 0.22%
